For 28 molecules, inhibition results are on record in PubChem BioAssay AID640 (Columbia University Molecular Screening Center, 2007).

About 200 (0.21%) of roughly 96,000 compounds were called active. This excerpt belongs to a sample that is enriched for actives. Values without a mark were called inactive.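 The calls were made as follows: active = inhibition at 2 µM at or above a set limit, the screen mean plus 3 SD (cut at about 24% in these data); inactive = the rest.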

Sequence of Tyrosine-protein phosphatase non-receptor type 22 (Homo sapiens) (Q9Y2R2 whole entry, looked up, the tested form may be a part): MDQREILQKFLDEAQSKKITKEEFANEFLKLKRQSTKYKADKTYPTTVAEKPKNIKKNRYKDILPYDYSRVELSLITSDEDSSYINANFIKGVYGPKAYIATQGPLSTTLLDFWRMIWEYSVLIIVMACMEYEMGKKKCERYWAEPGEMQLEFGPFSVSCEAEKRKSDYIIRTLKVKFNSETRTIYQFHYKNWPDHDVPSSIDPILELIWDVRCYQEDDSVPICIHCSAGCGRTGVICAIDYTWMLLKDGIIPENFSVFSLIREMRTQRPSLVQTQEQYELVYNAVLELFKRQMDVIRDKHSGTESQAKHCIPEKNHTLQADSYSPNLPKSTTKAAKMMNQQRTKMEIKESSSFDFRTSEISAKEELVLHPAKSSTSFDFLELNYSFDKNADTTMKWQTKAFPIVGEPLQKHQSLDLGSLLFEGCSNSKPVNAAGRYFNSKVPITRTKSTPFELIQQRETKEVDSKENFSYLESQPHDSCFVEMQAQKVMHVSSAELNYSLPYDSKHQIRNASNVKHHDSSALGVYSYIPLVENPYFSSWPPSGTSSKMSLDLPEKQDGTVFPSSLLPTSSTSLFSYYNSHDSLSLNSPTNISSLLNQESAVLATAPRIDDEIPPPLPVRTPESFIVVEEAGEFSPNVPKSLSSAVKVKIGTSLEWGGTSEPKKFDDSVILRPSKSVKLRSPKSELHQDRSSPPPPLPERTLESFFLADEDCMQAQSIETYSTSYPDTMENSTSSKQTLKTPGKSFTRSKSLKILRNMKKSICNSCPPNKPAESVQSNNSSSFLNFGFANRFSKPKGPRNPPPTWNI

The assay concerns the target Tyrosine-protein phosphatase non-receptor type 22 (Homo sapiens) (UniProt Q9Y2R2). Briefly: blockers of human LYP enzyme activity – biochemical, DiFMUP fluorescence, 2 µM, primary screen (AID 640).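 Also: 0% = DMSO with enzyme and 100% = enzyme fully blocked by orthovanadate.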 The note with it: recombinant LYP catalytic domain, at 2 µM, hits give high values.
On to `O=C(Nc1cccc(NC(=O)c2ccco2)c1)c1cnccn1`, for which the inhibition was -8.1%.

`O=C(CC(O)(C(F)(F)F)C(F)(F)F)Nc1ccc(Cl)c(Cl)c1`: the inhibition was -2.3%. Turning to `Cc1cc([N+](=O)[O-])c(NC2CCCCC2)c([N+](=O)[O-])c1`, the inhibition was 6.5%. Under `COC(=O)c1ccc(C2C(Oc3ccccc3C)C(=O)N2CCc2ccc(OC)c(OC)c2)cc1` (stereo not drawn) stands -11.5%.

In the case of `Cc1cnc(NC(=O)C2CCCC2)s1`, the inhibition is -5.5%. As for `CCOC(=O)c1[nH]c(C)c(C(=O)OCC(=O)N2c3ccccc3CC2C)c1C` (stereo not drawn), the inhibition is 2.3%.

Take `CCOC(=O)C1CN(S(=O)(=O)c2ccc(F)cc2)C1`: the inhibition was 8.4%. Under `c1ccc2c(-c3nn4nnnc4c4ccccc34)cccc2c1` stands 11.7%; under `CCN1C(=O)/C(=C2/Sc3ccc(OC)cc3N2C)SC1=Nc1ccc(C)cc1`, -28%; under `O=C(CSc1nc2ccccc2o1)N1c2ccccc2Sc2ccc(Cl)cc21`, 4.8%. The value for `COc1ccc(-n2c(C)csc2=S)cc1` was -3.8%. As to `CCNC(=S)N1CCN(C(=O)c2ccco2)CC1`, the inhibition is -9.6%.

For `O=C(Nc1ccccc1)O/N=C1\CCCCC1c1ccc([N+](=O)[O-])cc1[N+](=O)[O-]` (stereo not drawn), the inhibition was -11%.

In the case of `c1ccc(CC2CCN(c3nc4ccccc4n4cnnc34)CC2)cc1`, the inhibition is 7.3%. Turning to `CC1(C)NC(=O)N(CCCCSc2ccc(Cl)cc2)C1=O`, the inhibition is 3.1%.

For the molecule `COc1ccc(/C(O)=C2/C(=O)C(=O)N(CC3CCCO3)C2c2ccc(OC)c(OC)c2)cc1` (stereo not drawn), the inhibition is -1.4%.

For the molecule `COc1cccc(NC(=O)CN2CCN(c3nc(-c4cccc(OC)c4)cs3)CC2)c1`, the inhibition was 8.7%. Under `CCOC(=O)NNC(=O)c1ccc(Cl)cc1` stands -7.6%; under `CCCCCCc1cc2cc(-c3nnc(-c4cccc(OC)c4)o3)c(=O)oc2cc1O`, 30.9% (active).

Take `N#Cc1ccccc1CN1C(=O)S/C(=C/c2cccn2-c2cccc(C(=O)O)c2)C1=O`: the inhibition was 32.6% (active).

`c1ccc(-c2ccnc3nc(-n4cccc4)nn23)cc1`: the inhibition is 9.9%.

Take `Cc1noc(COc2ccccc2OCc2onc(C)c2Cl)c1Cl`: the inhibition was -6.2%. In the case of `Oc1ccc2ccc3cccc[n+]3c2c1`, the inhibition was 2.8%.

Turning to `CNC(=O)c1nnc(Cc2ccc(Cl)cc2)o1`, the inhibition was -2.1%. Under `COc1ccc2nc(SCC(=O)Nc3c(C)cc(C)cc3C)[nH]c2c1` stands -3.6%; under `Cc1ccc2nc(SC(C)C(=O)NCc3ccco3)[nH]c2c1` (stereo not drawn), -3.6%. The value for `CC(=O)c1cnc(SCCN2C(=O)c3ccccc3C2=O)nc1C` was -4.7%.

Take `O=C(c1ccc(CN2CCOCC2)cc1)N1CCN(c2ccccc2F)CC1`: the inhibition was -7.2%.
